According to PubChem BioAssay (NCI):
This is part of a sample that, as a whole, favours compounds with a hit. Of some 79,000 tested, about 15% had one in any assay. Activity calls are given as the source filed them. No stated cut-off is given here; in the data, active means growth inhibition above about 70%; inactive means the rest.

Tests used:
[1] = NCI Yeast Anticancer Drug Screen. Data for the rad52 strain (AID 147);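 further: 0% = growth of vehicle-treated control cultures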; details: S. cerevisiae rad52 mutant growth inhibition, stronger effect = higher value
Procedure, shortened: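 Compounds are applied to a genetically defined yeast strain lacking normal DNA damage repair, and inhibition of growth is expressed relative to cultures given vehicle only.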

[2] = NCI Yeast Anticancer Drug Screen. Data for the wt1 strain (AID 149);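 further: 0% = growth of vehicle-treated wt1 cultures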; details: S. cerevisiae wt1 strain (SPY 50644) growth inhibition, stronger effect = higher value
Procedure, shortened: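 Compounds are added to wt1 yeast cultures. Growth is then measured. Inhibition is expressed relative to vehicle-treated controls.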

[3] = NCI Yeast Anticancer Drug Screen. Data for the rad50EPP+ strain (AID 151);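 further: 0% = growth of vehicle-treated control cultures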; details: S. cerevisiae rad50 mutant strain, stronger effect = higher value
Procedure, shortened: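 Compounds were applied to the rad50EPP+ yeast strain, which bears a defined DNA repair alteration, and growth inhibition was determined relative to vehicle-treated cultures.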

[4] = NCI Yeast Anticancer Drug Screen. Data for the mgt1 strain (AID 153); details: S. cerevisiae mgt1 mutant growth inhibition, stronger effect = higher value
Procedure, shortened: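 Strain: mgt1 yeast, one of a set carrying defined DNA damage repair or cell cycle control alterations. Compound-treated growth compared with vehicle.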

[5] = NCI Yeast Anticancer Drug Screen. Data for the rad50 strain (AID 155);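 further: 0% = growth of vehicle-only cultures of the same strain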; details: S. cerevisiae rad50 strain growth inhibition, stronger effect = higher value
Procedure, shortened: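 Inhibition values express reduced yeast growth in compound-treated cultures relative to vehicle-treated controls.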

[6] = NCI Yeast Anticancer Drug Screen. Data for the mec2-1 strain (AID 157); details: S. cerevisiae mec2-1 strain, stronger effect = higher value
Procedure, shortened: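 Strain: mec2-1 (DNA repair/cell cycle alteration). Compound exposure, then growth measured; inhibition expressed relative to vehicle.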

[7] = NCI Yeast Anticancer Drug Screen. Data for the rad14 strain (AID 159);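 further: 0% = growth of vehicle-treated control cultures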; details: S. cerevisiae rad14 strain growth inhibition, stronger effect = higher value
Procedure, shortened: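 A mutant yeast strain defective in DNA damage repair is treated with compound; inhibition of its growth is scored against untreated, vehicle-exposed cultures.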

[8] = NCI Yeast Anticancer Drug Screen. Data for the sgs1 mgt1 strain (AID 161);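 further: 0% = growth of cultures given vehicle only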; details: S. cerevisiae sgs1 mgt1 strain, stronger effect = higher value
Procedure, shortened: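 Genetically altered yeast, compound exposure, growth inhibition relative to vehicle.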

[9] = NCI Yeast Anticancer Drug Screen. Data for the CLN2oe strain (AID 163);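 further: 0% = growth of vehicle-only control cultures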; details: S. cerevisiae CLN2oe strain, stronger effect = higher value
Procedure, shortened: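 Growth of a genetically modified yeast strain is measured after compound exposure and compared with cultures given vehicle alone.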

[10] = NCI Yeast Anticancer Drug Screen. Data for the cln2 rad14 strain (AID 165);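 further: 0% = growth equal to vehicle treated cultures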; details: S. cerevisiae cln2 rad14 strain, stronger effect = higher value
Procedure, shortened: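 Compounds are applied to the cln2 rad14 yeast strain, and growth is then compared with that of vehicle-treated cultures to give inhibition.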

[11] = NCI Yeast Anticancer Drug Screen. Data for the bub3 strain (AID 167); details: S. cerevisiae bub3 mutant strain, stronger effect = higher value
Procedure, shortened: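 Steps: expose the mutant yeast strain to compound; grow alongside vehicle-treated cultures; measure growth; express inhibition against the vehicle cultures.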

[12] = NCI Yeast Anticancer Drug Screen. Data for the wt2 strain (AID 169);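 further: 0% = growth of vehicle-treated yeast cultures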; details: S. cerevisiae wt2 strain growth inhibition, stronger effect = higher value
Procedure, shortened: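 This strain belongs to a panel of yeast strains with defined genetic alterations in DNA damage repair or cell cycle control. Compounds are applied, and growth inhibition is measured against vehicle-treated cultures.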

[13] = NCI Yeast Anticancer Drug Screen. Data for the mlh1 strain (AID 171);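 further: 0% = growth of vehicle-treated control cultures of the same strain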; details: S. cerevisiae mlh1 strain growth inhibition, stronger effect = higher value
Procedure, shortened: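 Growth of the mutant yeast strain after compound exposure, expressed as inhibition relative to vehicle-only controls.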

[14] = NCI Yeast Anticancer Drug Screen. Data for the mlh1 rad18 strain (AID 175); details: S. cerevisiae mlh1 rad18 strain growth inhibition, stronger effect = higher value
Procedure, shortened: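 Read-out is yeast growth inhibition, calculated against vehicle-only controls. The compound was applied to a strain engineered with DNA damage repair alterations.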

[15] = NCI Yeast Anticancer Drug Screen. Data for the rad18 strain (AID 177); details: S. cerevisiae rad18 mutant growth inhibition, stronger effect = higher value
Procedure, shortened: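 Growth of the mutant yeast strain after compound exposure, normalised to vehicle-only cultures.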

[16] = at 5.0 µM (retest, dose inferred, filed as 0.5)
[17] = at 50.0 µM (retest, dose inferred, filed as 5.0)

Measured: growth inhibition

CC(=O)[O][Bi]([c]1ccccc1)[c]1ccccc1
active: [1]; at 11.0 µM 72% | [1]; at 33.0 µM 91% | [1]; at 100.0 µM 94% | [2]; at 33.0 µM 90% | [2]; at 100.0 µM 94% | [4]; at 33.0 µM 89% | [4]; at 100.0 µM 95% | [5]; at 11.0 µM 73% | [5]; at 33.0 µM 95% | [5]; [17] 94% | [5]; at 50.0 µM 86% | [5]; at 100.0 µM 95% | [6]; at 33.0 µM 90% | [6]; [17] 95% | [6]; at 50.0 µM 89.5% | [6]; at 100.0 µM 95% | [7]; at 33.0 µM 95% | [7]; at 100.0 µM 96% | [8]; [17] 96% | [8]; at 50.0 µM 86.5% | [9]; at 33.0 µM 80% | [9]; at 100.0 µM 91% | [10]; [17] 95% | [10]; at 50.0 µM 84.7% | [11]; at 33.0 µM 91% | [11]; [17] 96% | [11]; at 50.0 µM 83.2% | [11]; at 100.0 µM 94% | [12]; at 11.0 µM 79% | [12]; at 33.0 µM 96% | [12]; at 100.0 µM 96% | [13]; at 33.0 µM 89% | [13]; at 100.0 µM 95% | [14]; [17] 93% | [14]; at 50.0 µM 91% | [15]; at 11.0 µM 72% | [15]; at 33.0 µM 91% | [15]; at 100.0 µM 94%
inactive: [1]; at 1.2 µM 31% | [1]; at 3.7 µM 41% | [2]; at 1.2 µM 2% | [2]; at 3.7 µM 11% | [2]; at 11.0 µM 23% | [3]; at 1.2 µM 31% | [3]; at 3.7 µM 39% | [3]; at 11.0 µM 18% | [3]; at 33.0 µM 20% | [3]; at 100.0 µM 24% | [4]; at 1.2 µM 28% | [4]; at 3.7 µM 30% | [4]; at 11.0 µM 40% | [5]; at 1.2 µM 36% | [5]; at 3.7 µM 42% | [5]; [16] 27% | [6]; at 1.2 µM 29% | [6]; at 3.7 µM 30% | [6]; [16] 19% | [6]; at 11.0 µM 40% | [7]; at 1.2 µM 39% | [7]; at 3.7 µM 35% | [7]; at 11.0 µM 64% | [8]; [16] 6% | [9]; at 1.2 µM 22% | [9]; at 3.7 µM 16% | [9]; at 11.0 µM 31% | [10]; [16] 7% | [11]; at 1.2 µM 15% | [11]; at 3.7 µM 13% | [11]; [16] 22% | [11]; at 11.0 µM 56% | [12]; at 1.2 µM 4% | [12]; at 3.7 µM 4% | [13]; at 1.2 µM 28% | [13]; at 3.7 µM 30% | [13]; at 11.0 µM 40% | [14]; [16] 42% | [15]; at 1.2 µM 15% | [15]; at 3.7 µM 30%
